Assay results: PubChem BioAssay (NCATS)
Results filed as inconclusive are left out. A call without a number means that no potency is given here. Active and inactive are the calls of the source. Calls come from the whole dose curve; as a rule, active = well fitted inhibition curve with a large enough effect; inconclusive = small, poorly fitted or top-dose-only effect; inactive = flat fitted curve, though single readings scatter.

Assay: Primary qHTS for inhibitors of nuclear receptor binding SET domain protein 2 (NSD2) in an isogenic RCH-ACV NSD2 p.E1099K mutant (9B) (AID 1645876); note: nearly all actives have a fitted effect of over 70% in size
Conditions: RCH-ACV (leukaemia line) NSD2 E1099K (9B) viability, CellTiter-Glo, 72 h; series mostly up to 44.9 µM
For `CCC(C)/C=C(C)/C=C/C1=CC2=C(Cl)C(=O)C(C)(OC(C)=O)C(=O)C2=CN1C1CCCCN(C(CCC(N)=O)C(=O)O)C1=O` (configuration not stated), the Potency was “inactive”. For `C=C1CC[C@@H]2[C@](C)(CO[C@@H]3O[C@H](CO)[C@@H](O)[C@H](O)[C@H]3O)CCC[C@@]2(C)[C@@H]1CCC1=CCOC1=O`, the Potency was “inactive”. For `N#Cc1ccnc(N2C(=O)CC[C@H]2C(=O)N(c2cncc(F)c2)[C@H](C(=O)NC2CC(F)(F)C2)c2ccccc2Cl)c1`, the Potency was “inactive”. For `C=CC(C)(O)CC/C=C(\C)C(=O)OCC1OC(OC2CCC3(C)C(CCC4(C)C3CC=C3C5CC(C)(C)C(O)CC5(C(=O)O)CCC34C)C2(C)C)C(O)C(OC2OC(CO)C(O)C(OC3OC(CO)C(O)C(OC4OC(COC5OC(CO)C(O)C(O)C5O)C(O)C(O)C4O)C3O)C2O)C1O` (configuration not stated), the outcome was “inactive [at 9.23 µM]”. For `CC(C)=CC/C=C(/C)[C@H]1CC[C@]2(C)[C@@H]1[C@H](O)CC1[C@@]3(C)CC[C@H](O)C(C)(C)[C@@H]3[C@@H](O[C@@H]3O[C@H](CO)[C@@H](O)[C@H](O)[C@H]3O[C@@H]3O[C@@H](C)[C@H](O)[C@@H](O)[C@H]3O)C[C@]12C` (some centres not stated), the Potency was “inactive”. With `Cn1ccnc1CCOC(c1cc2nccc(C(=O)O)c2[nH]1)c1ccccc1Cl` (configuration not stated) the Potency was “inactive”. For `C=C1CCC2C(C)(C)C(O)CCC2(C)C1CCC(C)CCOC(=O)CCC(=O)O` (configuration not stated), the Potency was “inactive”.
